Screening results (PubChem BioAssay)
INS-1E GSIS act: primary screen for activators of insulin secretion dependent on glucose, INS-1E cells, GLuc reporter luminescence; INS-1E GLuc reporter insulin secretion, 2-3 h; activation, % at 16.6 µM; 0.61% of 370,000 active; AID 743287;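 active = lowest replicate activation of at least 40%, so every replicate reaches that level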;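 also: 0% = median of neutral control wells and 100% = median of IBMX positive control wells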
miR122 inh: inhibitors of miR-122 in Huh7 cells; activation (reporter increase), % at 12.5 µM; AID 602342; Huh7 miR-122 Renilla luciferase sensor, 48 h; neutral wells = 0, positive control = 100; 0.3% of 340,000 active;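 active = mean replicate activation score at least 90 and every replicate individually at or above 90; inconclusive = only one of the two criteria met; inactive = neither criterion met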;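 also: higher luciferase means less miR-122 activity so hits act as miR-122 inhibitors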
Wnt act: Wnt/beta-catenin pathway activation | 1.2% of 300,000 active | Wnt/beta-catenin reporter cell assay, activator, plate reader | AID 743398 | activation, % at 9.35 µM; in the data active = activation above about 30%, passing the limit was not always enough; inconclusive = no clear call, values can overlap the other calls;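 also: 0% = neutral control wells and 100% = positive control wells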
NSD2 inh: NSD2 (human) methyltransferase inhibition | AID 743445 | inhibition, % at 12.5 µM | O96028 | 0.54% of 310,000 active | NSD2 peptide methylation, AlphaScreen, 120 min
MITF act: increases MITF-driven TRPM1 promoter luciferase signal; SK-MEL-5 TRPM1-promoter luciferase, 24 h; % of positive control, neutral wells = 0; activation, % at 12.5 µM; 0.75% of 300,000 active; AID 588334;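 active = mean activation of at least 80% with every replicate also reaching 80%; inconclusive = mean reaches 80% but some replicate falls short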;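 also: 0% = neutral control wells and 100% = parthenolide positive control wells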
Dyrk1A ADPGlo: Dyrk1A (rat) kinase inhibition. Q63470. ADP-Glo luminescence, NFATc1 peptide. inhibition, % at 12.5 µM. 0.43% of 310,000 active;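 also: plate controls were vehicle with enzyme for no effect and no enzyme for full effect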
Numbers without * were called inactive; ! = a repeat was not active; [ ] = dose if it differs, or a comment. Rows were chosen to be rich in hits. Some 2.4% of all compounds tested hit in one or more screens of this group. Rule as the data show it, unless noted: active = inhibition above about 50%; inactive = the rest.

What do the screens show for `COc1ccc(N2CCN(C(CNC(=O)c3ccco3)c3ccco3)CC2)cc1` (stereo not drawn)?
INS-1E GSIS act: 3.4; miR122 inh: -4.5; Wnt act: -8.3; NSD2 inh: 5.7; MITF act: 10.6; Dyrk1A ADPGlo: 0.7

How did O=C(Cc1ccccc1)N[C@@H]1C=C[C@@H](CC(=O)N2CCOCC2)O[C@@H]1CO do in these assays?
INS-1E GSIS act: -0.2

Results for O=S(=O)(Nc1ccc(-c2nc3ccccc3o2)cc1)c1ccccc1 ?
miR122 inh: -1.0; Wnt act: 10.7; NSD2 inh: 0.3; MITF act: 13.0; Dyrk1A ADPGlo: -3.6

Results for Fc1ccc(-c2ccc(C3[C@@H]4CN(Cc5cccc(F)c5)C[C@H]3N4)cc2)cc1 (stereo partly drawn) ?
INS-1E GSIS act: 376.2*!

What do the screens show for `CCOc1cc(S(=O)(=O)Nc2cc(C)cc(C)c2)ccc1Cl`?
INS-1E GSIS act: -9.3; miR122 inh: 118.2*; NSD2 inh: -1.2; MITF act: -12.3; Dyrk1A ADPGlo: 1.0

How did O=C(NCCc1ccccc1)c1ccc(Cl)nc1 do in these assays?
miR122 inh: -13.1; Wnt act: 38.7*; NSD2 inh: -5.3; MITF act: 58.9; Dyrk1A ADPGlo: -1.2

What do the screens show for `CC(=O)c1cccc(NC(=O)c2cnn(-c3ccccc3)c2C)c1`?
INS-1E GSIS act: 25.6; miR122 inh: -1.4; Wnt act: 3.0; NSD2 inh: 0.2; MITF act: inconclusive; Dyrk1A ADPGlo: 3.3

Results for CO[C@H]1CN(C)C(=O)c2cc(NC(C)=O)ccc2OC[C@H](C)N(CCc2ccccc2)C[C@@H]1C ?
INS-1E GSIS act: 2.4; miR122 inh: 1.7[16.7 µM]

Results for CNC[C@H]1Oc2c(NC(=O)Nc3ccccc3)cccc2C(=O)N([C@H](C)CO)C[C@@H]1C ?
INS-1E GSIS act: 10.3; miR122 inh: -3.1[16.7 µM]

How did O=C(COC(=O)c1cccc(NC(=O)c2ccco2)c1)c1ccc(Br)cc1 do in these assays?
miR122 inh: -4.6; Wnt act: 42.8*; NSD2 inh: -1.0; Dyrk1A ADPGlo: -4.1

How did COc1ccc(OCCCSc2ncccn2)cc1 do in these assays?
miR122 inh: 1.7; NSD2 inh: -1.8; MITF act: 112.9*; Dyrk1A ADPGlo: 0.6

How did Cn1c(=O)[nH]c(=O)c2c1nc(SCC(O)CCl)n2Cc1ccccc1 (stereo not drawn) do in these assays?
INS-1E GSIS act: 40.9*; miR122 inh: -2.7; Wnt act: -3.6; NSD2 inh: -0.5; Dyrk1A ADPGlo: -0.8

What do the screens show for `C/C=C/c1ccc([C@H]2[C@@H](CO)N(C(=O)COC)[C@@H]2CNC(=O)CC)cc1`?
INS-1E GSIS act: -2.3; miR122 inh: -7.1[16.7 µM]

How did COc1ccc2c(c1)CC/C(=C/c1ccccn1)C2=O do in these assays?
INS-1E GSIS act: 5.9; miR122 inh: -4.5; Wnt act: 25.6; NSD2 inh: 6.9; MITF act: 46.2; Dyrk1A ADPGlo: 2.2

How did O=C(CCC(=O)N1CCN(c2cccc(Cl)c2)CC1)N1CCN(c2ccccc2)CC1 do in these assays?
INS-1E GSIS act: -19.3; Wnt act: 0.4; NSD2 inh: 3.5; Dyrk1A ADPGlo: 1.0

What do the screens show for `Cc1ccc(S(=O)(=O)Nc2ccc3c(c2)C(=O)N([C@@H](C)CO)C[C@@H](C)[C@H](CN(C)CC2CC2)OCCCC[C@H](C)O3)cc1`?
INS-1E GSIS act: -21.7; miR122 inh: 6.7[16.7 µM]

What do the screens show for `O=C1CCNc2cc3ccccc3cc21`?
miR122 inh: 3.2; Dyrk1A ADPGlo: 76.1*

How did CC(C)Nc1nc(NC(N)=S)nc(NC(C)(C)C)n1 do in these assays?
INS-1E GSIS act: 44.0*; Wnt act: 0.4; MITF act: 4.2; Dyrk1A ADPGlo: 2.4

What do the screens show for `CC(=O)N1CC[C@@H]2[C@H](CO)Nc3ccc(C#Cc4cccnc4)cc3[C@@H]21`?
INS-1E GSIS act: -6.4; miR122 inh: 4.6[16.7 µM]

How did CC1(CCC(=O)O)C(=O)CCC2C1CCC1(C)C2CCC1(C)O (stereo not drawn) do in these assays?
INS-1E GSIS act: -4.1; miR122 inh: 1.6; Wnt act: 33.2*; NSD2 inh: 0.4; MITF act: 7.5

Results for Cc1ccc(-c2nnc3sc(-c4ccncc4)nn23)cc1 ?
INS-1E GSIS act: 67.5*; miR122 inh: -3.2; NSD2 inh: -5.7; MITF act: 25.3; Dyrk1A ADPGlo: 26.9

How did O=C(Cc1cccnc1)N1CC(=O)N2[C@H](CO)[C@@H](c3ccc(-c4cccc(F)c4)cc3)[C@@H]2C1 do in these assays?
INS-1E GSIS act: -0.1

Results for Nc1ccc2nc(Cc3ccccc3)[nH]c2c1 ?
INS-1E GSIS act: 9.3; Wnt act: -1.3; NSD2 inh: 2.5; MITF act: 17.6; Dyrk1A ADPGlo: 1.4

How did O=C(/C=C/c1ccc(O)c(O)c1)O[C@@H]1C[C@](O)(C(=O)O)C[C@@H](O)[C@H]1O do in these assays?
INS-1E GSIS act: -2.7; miR122 inh: -6.5; Wnt act: -2.0; MITF act: 9.7; Dyrk1A ADPGlo: 2.4

What do the screens show for `C/C(=N\Nc1ccccn1)c1ccc(S(=O)(=O)NCc2ccco2)cc1`?
INS-1E GSIS act: -1.7; miR122 inh: 110.1*; NSD2 inh: 2.5; MITF act: 15.7; Dyrk1A ADPGlo: -5.2

Results for C/C(=N\N=c1/sc2ccccc2n1C)c1ccccn1 ?
INS-1E GSIS act: 4.3; miR122 inh: -0.4; Wnt act: 51.6*; MITF act: 64.4; Dyrk1A ADPGlo: 35.7

Results for O=C(NCC1CCCO1)C(c1cccs1)N(Cc1ccccc1)C(=O)c1ccc(-c2ccccc2)[nH]1 (stereo not drawn) ?
INS-1E GSIS act: -23.5; Wnt act: -3.3; NSD2 inh: -2.5; MITF act: -3.9; Dyrk1A ADPGlo: -3.0

How did C[C@@H]1CN([C@@H](C)CO)C(=O)c2cc(C#CC3CC3)cnc2O[C@@H]1CN(C)C(=O)Nc1ccc(F)cc1 do in these assays?
INS-1E GSIS act: -5.4; miR122 inh: 2.6[16.7 µM]

How did O=C(O)c1ccc(-n2ncc3c2/C(=C\c2cccc([N+](=O)[O-])c2)CC3)cc1 do in these assays?
INS-1E GSIS act: 13.9; miR122 inh: 13.0; Wnt act: 1.9; NSD2 inh: 11.1; MITF act: 113.0*

Results for O=C(CCN1CCCCC1)NCC[C@H]1CC[C@@H](NS(=O)(=O)c2cccc(Cl)c2)[C@H](CO)O1 ?
INS-1E GSIS act: 1.9

Results for CCS(=O)(=O)N1Cc2ccccc2CC1C(=O)NCc1cccc(OC)c1 (stereo not drawn) ?
INS-1E GSIS act: 12.5; miR122 inh: -5.5; Wnt act: -1.7; NSD2 inh: -0.8; MITF act: 91.3*; Dyrk1A ADPGlo: -4.5

How did Cc1ccn2cc(-c3ccc(NC(=O)c4ccco4)cc3)nc2c1 do in these assays?
INS-1E GSIS act: -5.1; miR122 inh: -8.7; Wnt act: 46.5*; NSD2 inh: -0.7; MITF act: 66.7; Dyrk1A ADPGlo: 2.0

How did Cc1ccc(O)c(-c2cc(-c3ccc(F)cc3)no2)c1 do in these assays?
INS-1E GSIS act: 4.9; miR122 inh: 6.5; Wnt act: 43.7*; NSD2 inh: -4.7; MITF act: 25.2; Dyrk1A ADPGlo: -1.4
